High-throughput results: PubChem BioAssay, The Scripps Research Institute Molecular Screening Center
In the library only some 3.5% were active in any assay of this set; here they are far more common.
FBW7 act – activators of human E3 ligase FBW7; normalized activity (activation), % at 26.1 µM; AID 1259310; AlphaScreen FBW7–phospho-cyclin E peptide binding, activator screen; hit rate 0.13% among 650,000; in the data active means normalized activity above about 1.9%;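 further: purified mutant Fbw7 with reduced substrate affinity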
TEAD-YAP inh – TEAD-YAP interaction inhibition; HEK-TIYL cells, TEAD-Gal4/YAP UAS-luciferase luminescence; inhibition, % at 9.12 µM; hit rate 1.4% among 640,000; in the data active means inhibition above about 32%;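 further: 0% = median of test compound wells and 100% = reference inhibitor wells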
MITF inh – inhibitors of human MITF; hit rate 0.91% among 650,000; O75030; inhibition, % at 2.6 µM; AlphaScreen MITF homodimerization, bead proximity signal; in the data active means inhibition above about 50%;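 further: 0% = vehicle wells with protein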
GPR151 activ – activates the human receptor GPR151 | PathHunter beta-arrestin GPR151 cells, luminescence | activation, % at 11.2 µM | hit rate 1% among 650,000; in the data active means activation above about 4.9%;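 further: 0% = median of compound wells and 100% = cells with positive control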
Target sequence (Q8TDV0 whole entry, looked up): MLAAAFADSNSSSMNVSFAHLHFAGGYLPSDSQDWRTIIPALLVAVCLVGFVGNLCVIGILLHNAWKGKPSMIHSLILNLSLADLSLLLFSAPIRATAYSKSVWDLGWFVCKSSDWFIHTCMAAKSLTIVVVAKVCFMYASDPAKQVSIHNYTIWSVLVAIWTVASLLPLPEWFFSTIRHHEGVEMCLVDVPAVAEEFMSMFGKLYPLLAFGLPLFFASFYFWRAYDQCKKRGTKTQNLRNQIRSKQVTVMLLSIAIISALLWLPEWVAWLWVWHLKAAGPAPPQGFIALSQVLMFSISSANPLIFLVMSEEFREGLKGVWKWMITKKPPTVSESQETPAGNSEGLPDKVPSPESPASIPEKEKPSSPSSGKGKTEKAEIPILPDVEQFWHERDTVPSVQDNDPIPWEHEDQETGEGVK
* hit, by the source's call.

CCOC(=O)N1CCN(c2c(NCc3ccc(F)cc3)c(=O)c2=O)CC1 was read as FBW7 act 0, TEAD-YAP inh 55*, MITF inh 0 and GPR151 activ 2.
For O=C(NN=C1CCCC1)C(=O)Nc1ccc(Cl)c(Cl)c1 the results were FBW7 act 0, TEAD-YAP inh -3, MITF inh -4 and GPR151 activ 1.
`O=C1NN(c2ccccc2)C(=O)/C1=C\c1ccc([N+](=O)[O-])cc1` gave FBW7 act 0, TEAD-YAP inh 9, MITF inh 8 and GPR151 activ -1.
`CC(C)N1C/C(=C/c2cccnc2)C(=O)/C(=C/c2cccnc2)C1` gave FBW7 act 0, TEAD-YAP inh 52*, MITF inh 11 and GPR151 activ 0.
Screening COc1ccc(-c2cnnc(N[C@H]3CCCCNC3=O)n2)cc1 returned FBW7 act 0, TEAD-YAP inh -20, MITF inh 2 and GPR151 activ 0.
For COc1ccccc1OCC(=O)Nc1ncc(Cc2ccc(C)cc2)s1 the results were FBW7 act 1, TEAD-YAP inh -7, MITF inh 2 and GPR151 activ 0.
For O=C(Cc1ccccc1)Nc1cnn(-c2cccc(C(=O)Nc3ccc(Cn4ccnc4)cc3)c2)c1 the results were FBW7 act 0, TEAD-YAP inh 3, MITF inh -4 and GPR151 activ 0.
Screening CCN(CC)S(=O)(=O)c1cccc(C(=O)N/N=C(\C)c2ccc(O)cc2O)c1 returned FBW7 act 0, TEAD-YAP inh -2, MITF inh -16 and GPR151 activ 1.
`O=C(CSc1ccc(Sc2ccc(SCC(=O)NC3CC3)cc2)cc1)NC1CC1` gave FBW7 act 1, TEAD-YAP inh 34*, MITF inh 11 and GPR151 activ 1.
For O=C1c2ccc(F)cc2C(=O)N1c1ccccc1Cl the results were FBW7 act 0, TEAD-YAP inh -2, MITF inh -9 and GPR151 activ 1.
For CCC1CCCCN1S(=O)(=O)c1ccc(OC)cc1 (stereo not given) the results were FBW7 act 0, TEAD-YAP inh 7, MITF inh 4 and GPR151 activ 0.
`C=CCn1c(SCC(=O)Nc2sccc2C(N)=O)nnc1-c1ccccc1` gave FBW7 act 0, TEAD-YAP inh 26, MITF inh 5 and GPR151 activ -1.
`COc1ccc(NC2=C(n3nnc4ccccc43)C(=O)c3ccccc3C2=O)cc1` gave FBW7 act 0, TEAD-YAP inh 59*, MITF inh 6 and GPR151 activ -1.
For CCc1ccc(C(=O)N/N=C/c2cc(Br)c(O)c(Br)c2O)nc1 the results were FBW7 act -1, TEAD-YAP inh 72*, MITF inh 67* and GPR151 activ -1.
Cc1cnc(Nc2ccc(-n3cnc(N4CCOCC4)n3)cc2)cc1Nc1ccccc1C(N)=O was read as FBW7 act 0, TEAD-YAP inh 82*, MITF inh -6 and GPR151 activ 4.
CCCNc1nc(Nc2ccc(-n3ccnc3)cc2)nc2c1ncn2-c1ccccc1 was read as FBW7 act 0, TEAD-YAP inh 49*, MITF inh 3 and GPR151 activ 2.
`Nc1nc2cc3c(cc2cc1C(=O)Nc1ccccc1)OCO3` gave FBW7 act 0, TEAD-YAP inh 42*, MITF inh 6 and GPR151 activ 0.
`COc1ccc(C)cc1NS(=O)(=O)c1cccc2nsnc12` gave FBW7 act 0, TEAD-YAP inh 3, MITF inh 5 and GPR151 activ -1.
Screening CC(=O)c1ccc(C(=O)N2CCC(C3(CCC(C)C)NC(=O)NC3=O)CC2)s1 (stereo not given) returned FBW7 act 0, TEAD-YAP inh 4, MITF inh 3 and GPR151 activ 1.
Screening O=C(Nc1ccc(Cn2ccnc2)cc1)c1cccc(-n2cc(NC(=O)C3CCc4ccccc43)cn2)c1 (stereo not given) returned FBW7 act 0, TEAD-YAP inh 37*, MITF inh -3 and GPR151 activ -1.
`Cc1ccc(C(=O)Nc2ncc(C)s2)c(C)c1` gave FBW7 act 0, TEAD-YAP inh 80*, MITF inh 6 and GPR151 activ -4.
Screening Cc1cc(/C=C(\C#N)C(=O)N2CCOCC2)c(C)n1C1CCCC1 returned FBW7 act 0, TEAD-YAP inh 32*, MITF inh 6 and GPR151 activ -3.
For CC(C)CC1=NN(C(=O)c2ccc(O)cc2)C(O)(C(F)(F)F)C1 (stereo not given) the results were FBW7 act 0, TEAD-YAP inh 2, MITF inh 2 and GPR151 activ 4.
`CN(C)S(=O)(=O)N1CCC(Oc2cccc(C(=O)NC3CCCCCC3)c2)CC1` gave FBW7 act 0, TEAD-YAP inh 44*, MITF inh 17 and GPR151 activ 0.
CCCNc1nc(N2CCCC(C(=O)N(CC)CC)C2)nc2c1ncn2-c1ccsc1 (stereo not given) was read as FBW7 act 0, TEAD-YAP inh 37*, MITF inh -1 and GPR151 activ 0.
For COC(=O)c1ccc(C2Nc3ccc4ncccc4c3C3=C2C(=O)CCC3)cc1OC (stereo not given) the results were FBW7 act 1, TEAD-YAP inh 59*, MITF inh 6 and GPR151 activ -1.
Screening COc1cccc(OC)c1C(=O)N1CCCCCC1 returned FBW7 act 0, TEAD-YAP inh 1, MITF inh -2 and GPR151 activ 2.
`Cc1ccc2oc(-c3ccc(N)cc3O)nc2c1` gave FBW7 act 0, TEAD-YAP inh 41*, MITF inh -8 and GPR151 activ -1.
Screening COc1ccc(-n2c(SCC(=O)N3CCOCC3)nnc2-c2c[nH]c3ccccc23)cc1 returned FBW7 act 0, TEAD-YAP inh 7, MITF inh 14 and GPR151 activ 0.
Screening Cc1ccc(-c2cnc3c(Nc4ccc(O)cc4)nccn23)cc1 returned FBW7 act 0, TEAD-YAP inh 9, MITF inh 14 and GPR151 activ 0.
For CCNc1nc(Nc2cc(OC)c(OC)c(OC)c2)c2ncn(-c3ccccc3)c2n1 the results were FBW7 act 0, TEAD-YAP inh 47*, MITF inh 10 and GPR151 activ 0.
`Brc1ccccc1Cn1cnc2ccccc21` gave FBW7 act 0, TEAD-YAP inh 11, MITF inh -5 and GPR151 activ 1.
CS(=O)(=O)c1ccc(-c2ccc3c(c2)CC(CNC(=O)/C=C/c2cccnc2)O3)cc1 (stereo not given) was read as FBW7 act 0, TEAD-YAP inh 39*, MITF inh -1 and GPR151 activ 1.
O=C(c1nn2c(C(F)(F)F)cc(-c3ccccc3)nc2c1Br)N1CCc2ccccc2C1 was read as FBW7 act 0, TEAD-YAP inh 13, MITF inh 8 and GPR151 activ 2.
`COc1ccc(-c2c(Nc3cccc(SC)c3)c(=O)c2=O)cc1` gave FBW7 act 1, TEAD-YAP inh 61*, MITF inh 15 and GPR151 activ 1.
For CC(C)n1c(NCCCN2CCCC2=O)nc2c(Nc3ccccc3)ncnc21 the results were FBW7 act 0, TEAD-YAP inh 35*, MITF inh -6 and GPR151 activ -8.
